Results taken from PubChem BioAssay AID1159580 (chemical genetic matrix, 2015).
“And” between values parts separate entries of the source, which are not always exact repeats. Identical values can stand only once. In all, about 5,500 compounds went through this assay and about 2,000 (36%) were called active. Inconclusive results (about 18%) are left out. Cut-off read from the data, not from the text of the source: active = normalized growth mostly below about 0.91 (no sharp cut-off); inconclusive = no clear call, values can overlap the other calls; inactive = mostly above about 0.92. Some of the results follow.

Assay: chemical genetic growth profiling, strain panel (AID 1159580);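 note: tested at 20 µM; growth read once vehicle control cultures reached saturation at 30 °C; 1 = growth at the plate median or of vehicle wells; lower values mean less growth of the strain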
Conditions: S. cerevisiae deletion strains, growth OD

Measured: normalized growth

CC[C@H](C)C(=O)O[C@H]1C[C@@H](C)C=C2C=C[C@H](C)[C@H](CC[C@@H]3C[C@@H](O)CC(=O)O3)[C@H]21
active: locus YAL021C, strain ccr4, stronger effect = lower value 0.82 | locus YDR137W, strain rgp1, stronger effect = lower value 1.28 [resistant]
inactive: locus YAL013W, strain DEP1, stronger effect = lower value 0.982 | locus YAL026C, strain drs2, stronger effect = lower value 0.994 | locus YAL030W, strain snc1, stronger effect = lower value 1.01 | locus YBL061C, strain skt5, stronger effect = lower value 1 | locus YBR009C, strain hhf1, stronger effect = lower value 1.02 | locus YBR021W, strain FUR4, stronger effect = lower value 1.04 | locus YBR023C, strain chs3, stronger effect = lower value 1.01 | locus YBR171W, strain sec66, stronger effect = lower value 1 | locus YBR229C, strain ROT2, stronger effect = lower value 0.944 | locus YBR231C, strain swc5, stronger effect = lower value 0.915 | locus YBR279W, strain paf1, stronger effect = lower value 1.01 | locus YCL011C, strain gbp2, stronger effect = lower value 1.01 | locus YCL016C, strain dcc1, stronger effect = lower value 0.999 | locus YCL029C, strain bik1, stronger effect = lower value 0.991 | locus YCL061C, strain MRC1, stronger effect = lower value 0.997 | locus YCL069W, strain vba3, stronger effect = lower value 1.01 | locus YCR088W, strain abp1, stronger effect = lower value 0.998 | locus YDL005C, strain med2, stronger effect = lower value 0.982 | locus YDL035C, strain GPR1, stronger effect = lower value 0.961 | locus YDL040C, strain nat1, stronger effect = lower value 1.01 | locus YDL074C, strain BRE1, stronger effect = lower value 1 | locus YDL101C, strain DUN1, stronger effect = lower value 0.977 | locus YDL134C, strain PPH21, stronger effect = lower value 0.971 | locus YDL185W, strain tfp1, stronger effect = lower value 0.977 | locus YDL192W, strain arf1, stronger effect = lower value 0.983 | locus YDR001C, strain nth1, stronger effect = lower value 1 | locus YDR069C, strain doa4, stronger effect = lower value 1.01 | locus YDR101C, strain arx1, stronger effect = lower value 1.02 | locus YDR150W, strain NUM1, stronger effect = lower value 0.967 | locus YDR159W, strain sac3, stronger effect = lower value 1.02 | locus YDR162C, strain NBP2, stronger effect = lower value 0.951 | locus YDR195W, strain ref2 1.06 | locus YDR297W, strain sur2, stronger effect = lower value 0.997 | locus YDR318W, strain mcm21, stronger effect = lower value 0.996 | locus YDR334W, strain swr1, stronger effect = lower value 0.954 | locus YDR335W, strain msn5, stronger effect = lower value 1 | locus YDR388W, stronger effect = lower value 0.996 | locus YDR392W, strain spt3, stronger effect = lower value 0.983 | locus YDR502C, strain sam2, stronger effect = lower value 0.969 | locus YEL003W, strain gim4, stronger effect = lower value 1 | locus YEL037C, strain rad23, stronger effect = lower value 1 | locus YEL061C, strain CIN8 (second series), stronger effect = lower value 1 | locus YEL061C, strain CIN8, stronger effect = lower value 0.979 | locus YER015W, strain faa2, stronger effect = lower value 1.01 | locus YER016W, strain bim1, stronger effect = lower value 1 | locus YER110C, stronger effect = lower value 0.974 | locus YER111C, strain swi4, stronger effect = lower value 1.01 | locus YER155C, strain BEM2 (second series), stronger effect = lower value 1.01 | locus YER155C, strain BEM2, stronger effect = lower value 0.986 | locus YER167W, strain BCK2, stronger effect = lower value 0.942 | locus YFR010W, strain ubp6, stronger effect = lower value 1.02 | locus YGL078C, strain dbp3, stronger effect = lower value 0.984 | locus YGL086W, strain mad1, stronger effect = lower value 0.968 | locus YGL167C, strain pmr1, stronger effect = lower value 0.998 | locus YGL173C, strain kem1, stronger effect = lower value 1.01 | locus YGL227W, strain vid30, stronger effect = lower value 0.996 | locus YGL240W, strain doc1, stronger effect = lower value 1.04 | locus YGL248W, strain PDE1, stronger effect = lower value 0.974 | locus YGL253W, strain hxk2, stronger effect = lower value 0.996 | locus YGR078C, strain PAC10, stronger effect = lower value 0.996 | locus YGR135W, strain pre9, stronger effect = lower value 0.942 | locus YGR229C, strain SMI1, stronger effect = lower value 0.95 | locus YGR252W, strain gcn5, stronger effect = lower value 0.878 | locus YHR013C, strain ard1, stronger effect = lower value 1.04 | locus YHR027C, strain rpn1, stronger effect = lower value 1.01 | locus YHR030C, strain SLT2, stronger effect = lower value 0.985 and 0.963 | locus YHR079C, strain IRE1 (second series), stronger effect = lower value 0.995 | locus YHR079C, strain IRE1, stronger effect = lower value 0.992 | locus YHR094C, strain hxt1, stronger effect = lower value 0.989 | locus YHR129C, strain ARP1, stronger effect = lower value 0.996 | locus YHR142W, strain chs7, stronger effect = lower value 1 | locus YHR200W, strain rpn10, stronger effect = lower value 0.994 | locus YIL066C, strain RNR3, stronger effect = lower value 0.965 | locus YIL073C, strain SPO22, stronger effect = lower value 0.823 | locus YIL125W, strain kgd1, stronger effect = lower value 0.974 | locus YIR030C, strain dcg1, stronger effect = lower value 0.976 | locus YJL092W, strain hpr5, stronger effect = lower value 1 | locus YJL095W, strain BCK1 (second series), stronger effect = lower value 1.01 | locus YJL095W, strain BCK1, stronger effect = lower value 0.988 and 0.96 | locus YJL115W, strain asf1, stronger effect = lower value 1.01 | locus YJL129C, strain trk1, stronger effect = lower value 0.997 | locus YJL134W, strain LCB3, stronger effect = lower value 0.979 | locus YJL154C, strain vps35, stronger effect = lower value 1.01 | locus YJL164C, strain tpk1, stronger effect = lower value 1 | locus YJL166W, strain qcr8, stronger effect = lower value 1.01 | locus YJL168C, strain set2, stronger effect = lower value 0.996 | locus YJL187C, strain SWE1 (second series), stronger effect = lower value 0.989 | locus YJL187C, strain SWE1, stronger effect = lower value 1 | locus YJR043C, strain POL32, stronger effect = lower value 1.04 | locus YJR066W, strain TOR1, stronger effect = lower value 0.915
